According to PubChem BioAssay AID1159580 (chemical genetic matrix, 2015):
In all, about 5,500 compounds went through this assay and about 2,000 (36%) were called active. Roughly 18% stayed inconclusive and do not appear here. Rule as the data show it: active = normalized growth mostly below about 0.91 (no sharp cut-off); inconclusive = no clear call, values can overlap the other calls; inactive = mostly above about 0.92. This is one part of the list.

Assay: chemical genetic growth profiling, strain panel (AID 1159580);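 also: tested at 20 µM; growth read once vehicle control cultures reached saturation at 30 °C; 1 = growth at the plate median or of vehicle wells; lower values mean less growth of the strain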
Conditions: growth OD
[1] = S. cerevisiae deletion strains, locus YDR150W, strain NUM1, stronger effect = lower value
[2] = S. cerevisiae deletion strains, locus YJR075W, strain HOC1, stronger effect = lower value
[3] = S. cerevisiae deletion strains, locus YMR263W, strain SAP30, stronger effect = lower value
[4] = S. cerevisiae deletion strains, locus YNL128W, strain TEP1, stronger effect = lower value
[5] = S. cerevisiae deletion strains, locus YNL153C, strain GIM3, stronger effect = lower value
[6] = S. cerevisiae deletion strains, locus YNL322C, strain KRE1, stronger effect = lower value

Measured: normalized growth

O=C(O)CCCCCC[C@H]1C(=O)NC(=O)N1CC[C@@H](O)C1CCCCC1
inactive: S. cerevisiae deletion strains, locus YAL040C, strain CLN3, stronger effect = lower value 0.969 | S. cerevisiae deletion strains, locus YCL061C, strain MRC1 (second series), stronger effect = lower value 0.985 | [1] 0.996 | S. cerevisiae deletion strains, locus YDR363W, strain ESC2, stronger effect = lower value 0.985 | S. cerevisiae deletion strains, locus YER002W, strain NOP16, stronger effect = lower value 0.936 | S. cerevisiae deletion strains, locus YGR229C, strain SMI1, stronger effect = lower value 0.999 | [2] 0.996 | [3] 0.993 | S. cerevisiae deletion strains, locus YMR307W, strain GAS1, stronger effect = lower value 1 | [4] 0.942 | [5] 0.971 | S. cerevisiae deletion strains, locus YNL175C, strain NOP13, stronger effect = lower value 0.987 | S. cerevisiae deletion strains, locus YNL197C, strain WHI3, stronger effect = lower value 0.962 | S. cerevisiae deletion strains, locus YNL224C, strain SQS1, stronger effect = lower value 0.982 | [6] 0.99 | S. cerevisiae deletion strains, locus YOR083W, strain WHI5 (second series), stronger effect = lower value 0.985

COc1ccccc1C1OC(=O)CC1C(=O)O (stereo not given)
inactive: S. cerevisiae deletion strains, locus YBR229C, strain ROT2, stronger effect = lower value 1.02 | S. cerevisiae deletion strains, locus YCL061C, strain MRC1, stronger effect = lower value 0.989 | S. cerevisiae deletion strains, locus YDL101C, strain DUN1, stronger effect = lower value 1 | S. cerevisiae deletion strains, locus YDL134C, strain PPH21, stronger effect = lower value 1.03 | [1] 0.947 | S. cerevisiae deletion strains, locus YEL061C, strain CIN8, stronger effect = lower value 1 | S. cerevisiae deletion strains, locus YGR078C, strain PAC10, stronger effect = lower value 0.987 | S. cerevisiae deletion strains, locus YHR030C, strain SLT2, stronger effect = lower value 0.963 | S. cerevisiae deletion strains, locus YHR087W, strain rtc3, stronger effect = lower value 1.03 | S. cerevisiae deletion strains, locus YJL187C, strain SWE1, stronger effect = lower value 1.01 | S. cerevisiae deletion strains, locus YJR043C, strain POL32, stronger effect = lower value 0.98 | [2] 0.986 | S. cerevisiae deletion strains, locus YLR039C, strain RIC1, stronger effect = lower value 1.02 | S. cerevisiae deletion strains, locus YLR058C, strain SHM2 (second series), stronger effect = lower value 1.01 | S. cerevisiae deletion strains, locus YLR085C, strain ARP6, stronger effect = lower value 1.02 | S. cerevisiae deletion strains, locus YLR262C, strain YPT6, stronger effect = lower value 1.02 | S. cerevisiae deletion strains, locus YML094W, strain GIM5, stronger effect = lower value 1.02 | S. cerevisiae deletion strains, locus YMR219W, strain ESC1, stronger effect = lower value 1.01 | [3] 0.968 | [4] 1.02 | [5] 1 | S. cerevisiae deletion strains, locus YNL298W, strain CLA4 (second series), stronger effect = lower value 0.998 | [6] 0.999 | S. cerevisiae deletion strains, locus YNR030W, strain Alg12, stronger effect = lower value 1.01 | S. cerevisiae deletion strains, locus YOL006C, strain TOP1, stronger effect = lower value 1.07 | S. cerevisiae deletion strains, locus YPL055C, strain LGE1, stronger effect = lower value 0.955 | S. cerevisiae deletion strains, locus YPL241C, strain CIN2, stronger effect = lower value 0.989 | S. cerevisiae deletion strains, locus YPR135W, strain CTF4, stronger effect = lower value 1.02 | S. cerevisiae strains, strain wild type, stronger effect = lower value 1.02
